High-throughput results deposited in PubChem by National Center for Advancing Translational Sciences (NCATS).
Most compounds without a hit are left out; they make up all but 6.1% or so of the library.
DRD3 antagonist: D3 dopamine receptor (human) antagonism. D3R cells, DiscoveRx beta-arrestin luminescence, antagonist mode; active compounds read low. max response, negative = inhibition, %. 360,000 compounds, 2.5% hits; in the data active = max response below about -50%; inconclusive = no clear call, values can overlap the other calls; also: % is scaled to controls: 0 for no effect and ±100 for the full control effect
Target sequence (P35462 whole entry, looked up): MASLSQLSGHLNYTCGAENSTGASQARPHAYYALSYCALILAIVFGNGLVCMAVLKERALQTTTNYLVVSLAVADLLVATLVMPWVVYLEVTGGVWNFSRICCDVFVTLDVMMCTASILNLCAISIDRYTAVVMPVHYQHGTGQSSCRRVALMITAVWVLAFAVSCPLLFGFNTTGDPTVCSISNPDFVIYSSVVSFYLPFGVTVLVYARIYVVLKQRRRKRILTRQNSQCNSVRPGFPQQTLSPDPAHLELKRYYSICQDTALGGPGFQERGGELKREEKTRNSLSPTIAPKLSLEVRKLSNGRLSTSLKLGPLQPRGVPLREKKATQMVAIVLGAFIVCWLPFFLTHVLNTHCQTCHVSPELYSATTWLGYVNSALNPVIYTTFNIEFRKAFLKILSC
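Cells expressing the human receptor were seeded at 1500 cells/well, incubated overnight at 37 degrees C in 5% CO2, then exposed to library compounds with dopamine controls for 90 minutes at 37 degrees C before luminescent detection.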
D1 antagonist: antagonists of human D1 dopamine receptor; 360,000 compounds, 3.2% hits; P21728; HEK293 TREx D1 cells, calcium flux, dopamine EC80; active compounds read low; activity change, negative = inhibition, % at 10 µM; in the data active = activity change below about -30%; also: % is scaled to controls: 0 for no effect and ±100 for the full control effect
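Kinetic fluorescence of a calcium dye serves as the read-out. D1-expressing Hek293 Trex cells, induced overnight at 30 C, are exposed to compound for 180 s before an EC80 dopamine addition, then read 180 s further.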
DRD3 agonist: agonists of human D3 dopamine receptor | P35462 | D3R DiscoveRx beta-arrestin cells, luminescence, 90 min | max activation, % | 410,000 compounds, 0.58% hits; in the data active = max activation above about 30%; also: 0% is about no effect
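Cells at 1500/well, incubated overnight, then treated with pinned compounds (dopamine as control) for 90 min at 37 degrees C. DiscoveRx reagent added for 30 - 60 minutes at room temperature; luminescence read.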
D1 agonist: agonists of human D1 dopamine receptor | HEK293 T-REx D1 cells, calcium flux, agonist mode | AID 504660 | activation, % at 2 µM | P21728 | 360,000 compounds, 1% hits; in the data active = activation above about 30%; also: 0% is about no effect
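Tetracycline-induced HEK293 TREx D1 cells, force-coupled to calcium signalling, were dye-loaded with a no-wash calcium kit. Compound was pin-added after a 10 s baseline. Fluorescence was read kinetically at 1 cycle/s for 180 s, with calcium rises flagged as agonism.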
D1 PAM: enhances dopamine response at the human D1 receptor. potentiation, % at 10 µM. 360,000 compounds, 0.036% hits. P21728. AID 504651. HEK293 TREx D1 cells, calcium flux, dopamine EC20 potentiation; in the data active = potentiation above about 30%; also: 0% is about no effect
Starred values were filed as active, the others as inactive; ? = inconclusive; / = not tested or not shown.

SMILES	DRD3 antagonist	D1 antagonist	DRD3 agonist	D1 agonist	D1 PAM
CCN1CCN(Cc2ccc(OC(F)(F)F)cc2)CC1	-18.3	-33.6*	-13.3	5.0	2.7
COc1ccc(OCC(=O)N2CCN(Cc3ccc4c(c3)OCO4)CC2)cc1	0.6	-15.7	-5.5	0.9	-1.9
CCC(=O)N1CC(=O)Nc2ccc(C)cc2C1c1ccc(F)cc1 (stereo not drawn)	/	9.0	-16.0	2.0	1.1
Oc1cc2c(cc1O)[C@H]1c3ccccc3CN[C@@H]1CC2	/	-87.0*	/	66.5*	-2.6
CCn1nc(-c2cccs2)nc2c(=O)n(C)c(=O)nc1-2	-80.5*	1.6	-15.6	1.6	1.5
C[C@H]1CC[C@@H]2[C@@H](C)[C@H]3[C@H](C[C@H]4[C@@H]5CC=C6CC(O[C@@H]7O[C@H](CO)[C@H](O)[C@H](O[C@@H]8O[C@H](CO)[C@@H](O)[C@H](O)[C@H]8O)[C@H]7O[C@H]7O[C@@H](C)[C@H](O)[C@@H](O)[C@H]7O)CC[C@]6(C)[C@H]5CC[C@]34C)N2C1 (stereo partly drawn)	/	/	-1.0	/	/
CCOc1ccccc1-n1c(O)c(C=Nc2ccc(N(CC)CC)cc2)c(=O)[nH]c1=O	?	10.3	-15.2	36.9*	-0.6
COC(=O)C1=C(c2cc3ccccc3o2)C[C@@H]2CC[C@H]1N2C(=O)NCCNC(C)=O	8.4	/	41.2*	/	/
Cc1cc(Cl)ccc1OCC(=O)O	-110.1*	-14.9	-87.5	0.6	-3.2
CC(C)[C@H]1C(=O)N2CCC[C@H]2[C@]2(O)O[C@](NC(=O)[C@@H]3C[C@@H]4c5cccc6[nH]cc(c56)C[C@H]4N(C)C3)(C(C)C)C(=O)N12	/	/	5.2	/	/
Cc1ccc(/C=C2\C(=O)NC(=S)N(c3ccc(F)cc3)C2=O)o1	-21.8	-15.0	0.4	8.5	5.1
CC(C)C[C@H]1C(=O)N2CCCC2[C@]2(O)O[C@](NC(=O)[C@@H]3C=C4c5cccc6[nH]cc(c56)CC4N(C)C3)(C(C)C)C(=O)N12 (stereo partly drawn)	?	-25.9	13.7	8.3	-1.5
COc1ccc(OC)c(CN2CCCC(C(=O)c3sccc3C)C2)c1 (stereo not drawn)	-82.2*	-11.1	-21.3	10.7	-11.7
CCOC(=O)c1cccc(C2=C(CNC(=O)c3ccc([N+](=O)[O-])cc3)[C@H]3CC[C@@H](C2)N3Cc2ccccc2)c1	-97.7*	/	-17.4	/	/
COC(=O)Cn1cc(/C=C2\C(=O)NC(=O)N(c3ccc(OC)cc3)C2=O)c2ccccc21	6.7	4.1	13.7	2.7	1.4
N#Cc1cc2c(nc1SCC(=O)Nc1ccc(Cl)c(C(F)(F)F)c1)C1CCN2CC1	/	-10.8	-9.2	4.4	-3.8
CCN(CC)C(=O)c1ccc(NC(=O)CCn2nc(-c3ccc(Cl)cc3)c3ccccc3c2=O)cc1	/	-3.8	1.1	0.5	-5.8
O=C(c1ccc(CNS(=O)(=O)c2ccccc2)cc1)N1CCC2(CC1)OCCO2	-53.4*	-8.8	-0.4	2.3	-0.1
CN1C(=O)C(=Cc2ccc(OCC(=O)Nc3ccccc3)cc2)C(=O)N(C)C1=O	-2.2	-33.7*	0.8	3.5	-1.2
O=C(c1ccc(N2CC3CC(C2)c2cccc(=O)n2C3)c([N+](=O)[O-])c1)N1CCCCC1 (stereo not drawn)	-0.3	-53.1*	1.9	1.0	0.1
Cc1c(N=Nc2c(O)[nH]c(=S)[nH]c2=O)c(=O)n(-c2ccccc2)n1C	-65.6*	2.8	-15.5	2.5	1.4
O=C(Cc1ccc([N+](=O)[O-])cc1)N1CCN(Cc2ccc3c(c2)OCO3)CC1	12.2	-35.8*	3.3	3.0	0.8
C=CCN1C(=O)C2(C(C(=O)OCC)=C(N)Oc3ccccc32)c2c1c1ccccc1oc2=O (stereo not drawn)	-4.7	-10.0	-21.1	2.1	-9.2
C=CCn1c(O)c(N=Nc2c(C)n(C)n(-c3ccccc3)c2=O)c(=O)[nH]c1=S	-57.2*	0.9	-13.5	2.4	-2.8
C=CCC1=C(C)C(OC(=O)C2C(C=C(C)C)C2(C)C)CC1=O (stereo not drawn)	/	/	-11.5	/	/
SMILES	DRD3 antagonist	D1 antagonist	DRD3 agonist	D1 agonist	D1 PAM
O[C@H]1[C@H]2[C@H](O)CCCN2C[C@H]1O	/	/	-14.6	/	/
O=C1Nc2ccc(Cl)cc2C(c2ccccc2)=NC1O (stereo not drawn)	/	/	-6.8	/	/
Cc1cc(-n2c(/C=C/c3cccs3)nc3ccccc3c2=O)ccc1Br	/	-31.8*	-0.7	-0.2	-0.9
O=C1NC(=O)N(c2ccc3c(c2)OCO3)C(=O)/C1=C/c1ccc(N2CCCCC2)o1	2.1	2.6	0.0	22.4	3.4
c1ccc2c(c1)Sc1ccccc1N2CC1CN2CCC1CC2 (stereo not drawn)	10.4	-20.7	-21.9	37.2*	-4.2
COc1ccc2c(c1)C1OCCNC1CC2 (stereo not drawn)	?	/	8.7	/	/
